Test results: PubChem BioAssay AID1159580 (chemical genetic matrix, 2015)
The campaign covered roughly 5,500 compounds. About 2,000 (36%) were called active. Inconclusive results (about 18%) are left out. Cut-off read from the data, not from the text of the source: active = normalized growth mostly below about 0.91 (no sharp cut-off); inconclusive = no clear call, values can overlap the other calls; inactive = mostly above about 0.92. Some of the results follow.

Assay: chemical genetic growth profiling, strain panel (AID 1159580);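 note: tested at 20 µM; growth read once vehicle control cultures reached saturation at 30 °C; 1 = growth at the plate median or of vehicle wells; lower values mean less growth of the strain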
Conditions: growth OD
[1] = S. cerevisiae deletion strains, locus YAL013W, strain DEP1, hits give low values
[2] = S. cerevisiae deletion strains, locus YGR229C, strain SMI1, hits give low values
[3] = S. cerevisiae deletion strains, locus YJR075W, strain HOC1, hits give low values
[4] = S. cerevisiae deletion strains, locus YMR263W, strain SAP30, hits give low values
[5] = S. cerevisiae deletion strains, locus YNL322C, strain KRE1, hits give low values
[6] = S. cerevisiae deletion strains, locus YPL055C, strain LGE1, hits give low values
[7] = S. cerevisiae deletion strains, locus YPL241C, strain CIN2, hits give low values
[8] = S. cerevisiae deletion strains, locus YAL040C, strain CLN3, hits give low values
[9] = S. cerevisiae deletion strains, locus YCL061C, strain MRC1 (second series), hits give low values
[10] = S. cerevisiae deletion strains, locus YDR363W, strain ESC2, hits give low values
[11] = S. cerevisiae deletion strains, locus YER002W, strain NOP16, hits give low values
[12] = S. cerevisiae deletion strains, locus YNL175C, strain NOP13, hits give low values
[13] = S. cerevisiae deletion strains, locus YNL197C, strain WHI3, hits give low values
[14] = S. cerevisiae deletion strains, locus YNL224C, strain SQS1, hits give low values
[15] = S. cerevisiae deletion strains, locus YOR083W, strain WHI5 (second series), hits give low values

Measured: normalized growth

CN1CC(CO)=C[C@@H]2c3cccc4[nH]cc(c34)C[C@H]21
inactive: [1] 0.994 | S. cerevisiae deletion strains, locus YBR021W, strain FUR4, hits give low values 1.02 | S. cerevisiae deletion strains, locus YBR229C, strain ROT2, hits give low values 0.967 | S. cerevisiae deletion strains, locus YCL029C, strain bik1, hits give low values 1.01 | S. cerevisiae deletion strains, locus YDL035C, strain GPR1, hits give low values 0.99 | S. cerevisiae deletion strains, locus YDL074C, strain BRE1, hits give low values 0.957 | S. cerevisiae deletion strains, locus YDL101C, strain DUN1, hits give low values 0.97 | S. cerevisiae deletion strains, locus YDL134C, strain PPH21, hits give low values 0.998 | S. cerevisiae deletion strains, locus YDL185W, strain tfp1, hits give low values 0.982 | S. cerevisiae deletion strains, locus YDL192W, strain arf1, hits give low values 1.01 | S. cerevisiae deletion strains, locus YDR101C, strain arx1, hits give low values 1.01 | S. cerevisiae deletion strains, locus YDR150W, strain NUM1, hits give low values 0.991 | S. cerevisiae deletion strains, locus YDR162C, strain NBP2, hits give low values 0.964 | S. cerevisiae deletion strains, locus YDR318W, strain mcm21, hits give low values 1.02 | S. cerevisiae deletion strains, locus YDR388W, hits give low values 1.01 | S. cerevisiae deletion strains, locus YDR502C, strain sam2, hits give low values 0.993 | S. cerevisiae deletion strains, locus YEL061C, strain CIN8, hits give low values 0.995 | S. cerevisiae deletion strains, locus YER110C, hits give low values 1.01 | S. cerevisiae deletion strains, locus YER155C, strain BEM2, hits give low values 1.01 | S. cerevisiae deletion strains, locus YER167W, strain BCK2, hits give low values 1.01 | S. cerevisiae deletion strains, locus YGL078C, strain dbp3, hits give low values 0.997 | S. cerevisiae deletion strains, locus YGL086W, strain mad1, hits give low values 1.01 | S. cerevisiae deletion strains, locus YGL248W, strain PDE1, hits give low values 0.988 | S. cerevisiae deletion strains, locus YGR078C, strain PAC10, hits give low values 0.977 | S. cerevisiae deletion strains, locus YGR135W, strain pre9, hits give low values 0.985 | [2] 0.992 | S. cerevisiae deletion strains, locus YGR252W, strain gcn5, hits give low values 1.05 | S. cerevisiae deletion strains, locus YHR030C, strain SLT2, hits give low values 1.01 | S. cerevisiae deletion strains, locus YHR079C, strain IRE1 (second series), hits give low values 1.01 | S. cerevisiae deletion strains, locus YHR094C, strain hxt1, hits give low values 1.01 | S. cerevisiae deletion strains, locus YHR129C, strain ARP1, hits give low values 1.01 | S. cerevisiae deletion strains, locus YHR200W, strain rpn10, hits give low values 1.01 | S. cerevisiae deletion strains, locus YIL066C, strain RNR3, hits give low values 0.983 | S. cerevisiae deletion strains, locus YIL073C, strain SPO22, hits give low values 1.05 | S. cerevisiae deletion strains, locus YIL125W, strain kgd1, hits give low values 0.996 | S. cerevisiae deletion strains, locus YIR030C, strain dcg1, hits give low values 1 | S. cerevisiae deletion strains, locus YJL095W, strain BCK1, hits give low values 0.995 | S. cerevisiae deletion strains, locus YJL134W, strain LCB3, hits give low values 0.989 | S. cerevisiae deletion strains, locus YJL168C, strain set2, hits give low values 0.998 | S. cerevisiae deletion strains, locus YJL187C, strain SWE1 (second series), hits give low values 0.975 | S. cerevisiae deletion strains, locus YJR043C, strain POL32, hits give low values 1.03 | [3] 0.945 | S. cerevisiae deletion strains, locus YKL009W, strain mrt4, hits give low values 1.01 | S. cerevisiae deletion strains, locus YKL068W, hits give low values 0.999 | S. cerevisiae deletion strains, locus YKL085W, strain MDH1 (second series), hits give low values 1.02 | S. cerevisiae deletion strains, locus YKL085W, strain MDH1, hits give low values 1.02 | S. cerevisiae deletion strains, locus YKL190W, strain CNB1, hits give low values 0.994 | S. cerevisiae deletion strains, locus YKR001C, strain vps1, hits give low values 1.02 | S. cerevisiae deletion strains, locus YLR039C, strain RIC1, hits give low values 0.954 | S. cerevisiae deletion strains, locus YLR058C, strain SHM2, hits give low values 0.982 | S. cerevisiae deletion strains, locus YLR102C, strain apc9, hits give low values 1 | S. cerevisiae deletion strains, locus YLR262C, strain YPT6, hits give low values 0.957 | S. cerevisiae deletion strains, locus YLR268W, strain sec22, hits give low values 0.975 | S. cerevisiae deletion strains, locus YLR330W, strain CHS5, hits give low values 1 | S. cerevisiae deletion strains, locus YLR342W, strain FKS1 (second series), hits give low values 1.03 | S. cerevisiae deletion strains, locus YLR371W, strain rom2, hits give low values 1.01 | S. cerevisiae deletion strains, locus YLR418C, strain cdc73, hits give low values 0.966 | S. cerevisiae deletion strains, locus YML016C, strain PPZ1, hits give low values 1 | S. cerevisiae deletion strains, locus YML032C, strain rad52, hits give low values 1.01 | S. cerevisiae deletion strains, locus YML124C, strain tub3, hits give low values 1.01 | S. cerevisiae deletion strains, locus YMR078C, strain ctf18, hits give low values 1.01 | S. cerevisiae deletion strains, locus YMR223W, strain ubp8, hits give low values 1.02 | [4] 0.955 | S. cerevisiae deletion strains, locus YMR307W, strain GAS1, hits give low values 1.06 | S. cerevisiae deletion strains, locus YNL067W, strain RPL9B, hits give low values 0.987 | S. cerevisiae deletion strains, locus YNL128W, strain TEP1, hits give low values 0.939 | S. cerevisiae deletion strains, locus YNL153C, strain GIM3, hits give low values 0.975 | S. cerevisiae deletion strains, locus YNL233W, strain BNI4, hits give low values 0.99 | S. cerevisiae deletion strains, locus YNL250W, strain rad50, hits give low values 0.988 | S. cerevisiae deletion strains, locus YNL271C, strain bni1, hits give low values 1.01 | S. cerevisiae deletion strains, locus YNL298W, strain CLA4, hits give low values 1.01 | S. cerevisiae deletion strains, locus YNL307C, strain MCK1, hits give low values 1.02 | [5] 0.982 | S. cerevisiae deletion strains, locus YNR052C, strain pop2, hits give low values 1.01 | S. cerevisiae deletion strains, locus YOL006C, strain TOP1, hits give low values 0.983 | S. cerevisiae deletion strains, locus YOL012C, strain htz1 1.85 | S. cerevisiae deletion strains, locus YOL147C, strain pex11, hits give low values 1.01 | S. cerevisiae deletion strains, locus YOR061W, strain CKA2, hits give low values 0.963 | S. cerevisiae deletion strains, locus YOR069W, strain VPS5, hits give low values 1 | S. cerevisiae deletion strains, locus YOR136W, strain idh2, hits give low values 1.01 | S. cerevisiae deletion strains, locus YOR144C, strain elg1, hits give low values 1.01 | S. cerevisiae deletion strains, locus YOR184W, strain ser1, hits give low values 1.02 | S. cerevisiae deletion strains, locus YOR316C, strain cot1, hits give low values 1 | [6] 0.938 | [7] 0.997 | S. cerevisiae deletion strains, locus YPR119W, strain clb2, hits give low values 1.01 | S. cerevisiae deletion strains, locus YPR141C, strain kar3, hits give low values 0.998 | S. cerevisiae deletion strains, locus YPR163C, strain tif3, hits give low values 1.01 | S. cerevisiae deletion strains, locus YPR167C, strain met16, hits give low values 0.996 | S. cerevisiae deletion strains, strain wtn01, hits give low values 0.995 | S. cerevisiae strains, strain wild type, hits give low values 0.99

c1ccc(CCCN2CCN(CCOC(c3ccccc3)c3ccccc3)CC2)cc1
inactive: [1] 0.977 | [8] 0.967 | [10] 0.941 | [11] 0.998 | [3] 0.93 | [4] 0.992 | [12] 0.996 | [13] 0.991 | [14] 1.02 | [15] 0.881 | [6] 0.95
active: [9] 0.932

Fc1ccc(C(OCCCc2cnc[nH]2)c2ccc(F)cc2)cc1
inactive: [8] 1.01 | [9] 1 | [10] 0.979 | [11] 1.04 | [2] 1.02 | [4] 1.01 | [12] 1.01 | [13] 1.01 | [14] 1.02 | [5] 1.03 | [15] 1.03 | [7] 1.01
